Assay results from PubChem BioAssay AID1159580 (chemical genetic matrix, 2015).
The campaign covered roughly 5,500 compounds. About 2,000 (36%) were called active. About 18% were inconclusive and are not listed. No stated cut-off is given here; in the data, active means normalized growth mostly below about 0.91 (no sharp cut-off); inconclusive means no clear call, values can overlap the other calls; inactive means mostly above about 0.92. The list shows a part of the results.

Test: chemical genetic growth profiling, strain panel (AID 1159580);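 further: tested at 20 µM; growth read once vehicle control cultures reached saturation at 30 °C; 1 = growth at the plate median or of vehicle wells; lower values mean less growth of the strain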
Conditions: growth OD

Measured: normalized growth

CN[C@@H]1[C@@H](O[C@H]2O[C@H](CO)[C@@H](N)[C@H](O)[C@H]2O)O[C@H]2C[C@@H](N)[C@H](O[C@H]3[C@H](O)[C@@H](O)[C@H](N)C[C@@H]3N)O[C@@H]2[C@@H]1O
inactive: S. cerevisiae deletion strains, locus YKL009W, strain mrt4, active compounds read low 0.996 | S. cerevisiae deletion strains, locus YKL068W, active compounds read low 1.01 | S. cerevisiae deletion strains, locus YKL085W, strain MDH1 (second series), active compounds read low 0.982 | S. cerevisiae deletion strains, locus YKL085W, strain MDH1, active compounds read low 0.982 | S. cerevisiae deletion strains, locus YKL160W, strain elf1, active compounds read low 1.01 | S. cerevisiae deletion strains, locus YKL190W, strain CNB1, active compounds read low 1 | S. cerevisiae deletion strains, locus YKR001C, strain vps1, active compounds read low 0.989 | S. cerevisiae deletion strains, locus YKR026C, strain gcn3, active compounds read low 1 | S. cerevisiae deletion strains, locus YKR091W, strain srl3, active compounds read low 1 | S. cerevisiae deletion strains, locus YLL001W, strain dnm1, active compounds read low 1.02 | S. cerevisiae deletion strains, locus YLL026W, active compounds read low 1.01 | S. cerevisiae deletion strains, locus YLL041C, strain sdh2, active compounds read low 0.997 | S. cerevisiae deletion strains, locus YLR027C, strain aat2, active compounds read low 1.01 | S. cerevisiae deletion strains, locus YLR039C, strain RIC1, active compounds read low 1.07 | S. cerevisiae deletion strains, locus YLR058C, strain SHM2, active compounds read low 1.01 | S. cerevisiae deletion strains, locus YLR102C, strain apc9, active compounds read low 1.01 | S. cerevisiae deletion strains, locus YLR113W, strain HOG1, active compounds read low 0.939 | S. cerevisiae deletion strains, locus YLR221C, strain rsa3, active compounds read low 1 | S. cerevisiae deletion strains, locus YLR258W, strain gsy2, active compounds read low 1 | S. cerevisiae deletion strains, locus YLR262C, strain YPT6 (second series), active compounds read low 1 | S. cerevisiae deletion strains, locus YLR262C, strain YPT6, active compounds read low 1.05 | S. cerevisiae deletion strains, locus YLR268W, strain sec22, active compounds read low 0.981 | S. cerevisiae deletion strains, locus YLR320W, strain mms22, active compounds read low 0.991 | S. cerevisiae deletion strains, locus YLR330W, strain CHS5, active compounds read low 1.01 | S. cerevisiae deletion strains, locus YLR342W, strain FKS1 (second series), active compounds read low 1.07 | S. cerevisiae deletion strains, locus YLR342W, strain FKS1, active compounds read low 1.02 | S. cerevisiae deletion strains, locus YLR357W, strain rsc2, active compounds read low 0.996 | S. cerevisiae deletion strains, locus YLR370C, strain arc18, active compounds read low 1.01 | S. cerevisiae deletion strains, locus YLR371W, strain rom2, active compounds read low 1.01 | S. cerevisiae deletion strains, locus YLR384C, strain iki3, active compounds read low 1 | S. cerevisiae deletion strains, locus YLR418C, strain cdc73, active compounds read low 0.99 | S. cerevisiae deletion strains, locus YML016C, strain PPZ1, active compounds read low 1 | S. cerevisiae deletion strains, locus YML032C, strain rad52, active compounds read low 1.01 | S. cerevisiae deletion strains, locus YML120C, strain ndi1, active compounds read low 1 | S. cerevisiae deletion strains, locus YML124C, strain tub3, active compounds read low 0.995 | S. cerevisiae deletion strains, locus YMR058W, strain fet3, active compounds read low 1.02 | S. cerevisiae deletion strains, locus YMR078C, strain ctf18, active compounds read low 1.02 | S. cerevisiae deletion strains, locus YMR125W, strain sto1, active compounds read low 0.988 | S. cerevisiae deletion strains, locus YMR129W, active compounds read low 0.986 | S. cerevisiae deletion strains, locus YMR205C, strain PFK2, active compounds read low 1.02 | S. cerevisiae deletion strains, locus YMR223W, strain ubp8, active compounds read low 0.913 | S. cerevisiae deletion strains, locus YMR231W, strain pep5, active compounds read low 1.01 | S. cerevisiae deletion strains, locus YMR263W, strain SAP30, active compounds read low 0.991 | S. cerevisiae deletion strains, locus YMR307W, strain GAS1, active compounds read low 1.03 | S. cerevisiae deletion strains, locus YNL067W, strain RPL9B, active compounds read low 0.988 | S. cerevisiae deletion strains, locus YNL071W, strain lat1, active compounds read low 0.995 | S. cerevisiae deletion strains, locus YNL128W, strain TEP1, active compounds read low 1.03 | S. cerevisiae deletion strains, locus YNL153C, strain GIM3, active compounds read low 0.98 | S. cerevisiae deletion strains, locus YNL183C, strain NPR1, active compounds read low 0.916 | S. cerevisiae deletion strains, locus YNL209W, strain ssb2, active compounds read low 0.996 | S. cerevisiae deletion strains, locus YNL233W, strain BNI4, active compounds read low 1 | S. cerevisiae deletion strains, locus YNL248C, strain rpa49, active compounds read low 0.999 | S. cerevisiae deletion strains, locus YNL250W, strain rad50, active compounds read low 1.01 | S. cerevisiae deletion strains, locus YNL271C, strain bni1, active compounds read low 0.997 | S. cerevisiae deletion strains, locus YNL298W, strain CLA4, active compounds read low 1.01 | S. cerevisiae deletion strains, locus YNL307C, strain MCK1, active compounds read low 1.02 | S. cerevisiae deletion strains, locus YNL322C, strain KRE1 (second series), active compounds read low 1 | S. cerevisiae deletion strains, locus YNL322C, strain KRE1, active compounds read low 1.01 | S. cerevisiae deletion strains, locus YNR049C, strain mso1, active compounds read low 0.999 | S. cerevisiae deletion strains, locus YNR052C, strain pop2, active compounds read low 0.996 | S. cerevisiae deletion strains, locus YOL006C, strain TOP1, active compounds read low 1 | S. cerevisiae deletion strains, locus YOL012C, strain htz1 0.612 | S. cerevisiae deletion strains, locus YOL147C, strain pex11, active compounds read low 1 | S. cerevisiae deletion strains, locus YOR001W, strain rrp6, active compounds read low 1 | S. cerevisiae deletion strains, locus YOR061W, strain CKA2, active compounds read low 1.01 | S. cerevisiae deletion strains, locus YOR069W, strain VPS5, active compounds read low 1 | S. cerevisiae deletion strains, locus YOR070C, strain gyp1, active compounds read low 1 | S. cerevisiae deletion strains, locus YOR080W, strain dia2, active compounds read low 1.01 | S. cerevisiae deletion strains, locus YOR083W, strain WHI5, active compounds read low 1.01 | S. cerevisiae deletion strains, locus YOR106W, strain vam3, active compounds read low 1.01 | S. cerevisiae deletion strains, locus YOR136W, strain idh2, active compounds read low 1.01 | S. cerevisiae deletion strains, locus YOR144C, strain elg1, active compounds read low 1 | S. cerevisiae deletion strains, locus YOR184W, strain ser1, active compounds read low 1.03 | S. cerevisiae deletion strains, locus YOR231W, strain MKK1, active compounds read low 0.951 | S. cerevisiae deletion strains, locus YOR265W, strain rbl2, active compounds read low 1.01 | S. cerevisiae deletion strains, locus YOR270C, strain vph1, active compounds read low 1.2 | S. cerevisiae deletion strains, locus YOR290C, strain snf2, active compounds read low 0.991 | S. cerevisiae deletion strains, locus YOR316C, strain cot1, active compounds read low 1.01 | S. cerevisiae deletion strains, locus YPL051W, strain arl3, active compounds read low 1.02 | S. cerevisiae deletion strains, locus YPL055C, strain LGE1, active compounds read low 0.984 | S. cerevisiae deletion strains, locus YPL078C, strain atp4, active compounds read low 1.03 | S. cerevisiae deletion strains, locus YPL106C, strain sse1, active compounds read low 0.975 | S. cerevisiae deletion strains, locus YPL240C, strain hsp82, active compounds read low 0.995 | S. cerevisiae deletion strains, locus YPL241C, strain CIN2, active compounds read low 1 | S. cerevisiae deletion strains, locus YPL256C, strain CLN2, active compounds read low 1.02 | S. cerevisiae deletion strains, locus YPR119W, strain clb2, active compounds read low 1.01 | S. cerevisiae deletion strains, locus YPR141C, strain kar3, active compounds read low 1 | S. cerevisiae deletion strains, locus YPR163C, strain tif3, active compounds read low 1 | S. cerevisiae deletion strains, locus YPR167C, strain met16, active compounds read low 0.991 | S. cerevisiae deletion strains, strain wtn01, active compounds read low 0.988 | S. cerevisiae strains, strain wild type, active compounds read low 1.02
